The values that follow come from ChEMBL document CHEMBL5598561, “ASAP - In vitro binding kinetics” (2024).

The experiment deals with Nonstructural protein 3 (Zika virus) (UniProt A0A024AXB9).
Nonstructural protein 3 (Zika virus), sequence (A0A024AXB9 as listed by the source): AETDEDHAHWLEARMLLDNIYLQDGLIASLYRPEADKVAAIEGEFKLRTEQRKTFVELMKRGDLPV

Usually pKD stands for −log10 of the KD, conventionally taken in molar units. High values mean a small KD, low ones a large KD. `O=C(Nc1ccc2c(c1)CNC2)c1cc(Cl)ccc1SC1CCCC1` had a pKD (PRVABC59, Concentration 10.0 uM, Immobilization level 10000.0 pg/mm2, Rmax 23.0 pg/mm2, ka 575465.756 M-1s-1, kd 3.5 1/s) of 5.22; a negative-log KD (pKD) (PRVABC59, Concentration 10.0 uM, Immobilization level 12000.0 pg/mm2, Rmax 62.0 pg/mm2, ka 231361.37 M-1s-1, kd 1.925 1/s) of 5.08; a pKD (PRVABC59, Concentration 10.0 uM, Immobilization level 13000.0 pg/mm2, Rmax 43.0 pg/mm2, ka 253243.383 M-1s-1, kd 2.083 1/s) of 5.08.

As for `Cn1cc(CNC(=O)[C@H](Nc2ccc3c(c2)CNC3)c2cc(Cl)cc(C3CC3)c2)cn1`, the pKD turned out to be 6.38 (PRVABC59, Concentration 10.0 uM, Immobilization level 10000.0 pg/mm2, Rmax 44.0 pg/mm2, ka 376767.851 M-1s-1, kd 0.158 1/s); 6.26 (PRVABC59, Concentration 10.0 uM, Immobilization level 12000.0 pg/mm2, Rmax 64.0 pg/mm2, ka 164221.498 M-1s-1, kd 0.09 1/s); 6.28 (PRVABC59, Concentration 10.0 uM, Immobilization level 13000.0 pg/mm2, Rmax 64.0 pg/mm2, ka 253337.321 M-1s-1, kd 0.133 1/s).

On to `N#Cc1cc(Cl)cc([C@H](C#N)Nc2ccc3c(c2)CNC3)c1`, for which the pKD runs as follows: (PRVABC59, Concentration 10.0 uM, Immobilization level 10000.0 pg/mm2, Rmax 24.0 pg/mm2, ka 238302.252 M-1s-1, kd 1.184 1/s) 5.3; (PRVABC59, Concentration 10.0 uM, Immobilization level 12000.0 pg/mm2, Rmax 44.0 pg/mm2, ka 146250.163 M-1s-1, kd 0.612 1/s) 5.38; (PRVABC59, Concentration 10.0 uM, Immobilization level 13000.0 pg/mm2, Rmax 28.0 pg/mm2, ka 315015.409 M-1s-1, kd 0.863 1/s) 5.56.

For the compound `O=C(Nc1ccc2c(c1)CNC2)c1cc(Br)cc2[nH]c(C3CCOCC3)nc12`, the pKD reads like this: (PRVABC59, Concentration 10.0 uM, Immobilization level 10000.0 pg/mm2, Rmax 36.0 pg/mm2, ka 49989.202 M-1s-1, kd 0.558 1/s) 4.95; (PRVABC59, Concentration 10.0 uM, Immobilization level 12000.0 pg/mm2, Rmax 42.0 pg/mm2, ka 41393.875 M-1s-1, kd 0.2 1/s) 5.32; (PRVABC59, Concentration 10.0 uM, Immobilization level 13000.0 pg/mm2, Rmax 57.0 pg/mm2, ka 35403.894 M-1s-1, kd 0.403 1/s) 4.94.

In the case of `Clc1cc(CNc2ccc3c(c2)CNC3)c2cn[nH]c2c1`, the pKD (PRVABC59, Concentration 10.0 uM, Immobilization level 10000.0 pg/mm2, Rmax 2.0 pg/mm2, ka 219034.03 M-1s-1, kd 0.842 1/s) is 5.42; the pKD (PRVABC59, Concentration 10.0 uM, Immobilization level 12000.0 pg/mm2, Rmax 10.0 pg/mm2, ka 126196.485 M-1s-1, kd 1.272 1/s) came out at 5; the pKD (PRVABC59, Concentration 10.0 uM, Immobilization level 13000.0 pg/mm2, ka 206129.831 M-1s-1, kd 1.048 1/s) came to 5.29.

As to `O=C(NC[C@H]1CCCO1)[C@H](Nc1ccc2c(c1)CNC2)c1cc(Cl)cc(C2CC2)c1`, the pKD is, setting by setting: (PRVABC59, Concentration 10.0 uM, Immobilization level 10000.0 pg/mm2, Rmax 42.0 pg/mm2, ka 577169.922 M-1s-1, kd 0.179 1/s) 6.51; (PRVABC59, Concentration 10.0 uM, Immobilization level 12000.0 pg/mm2, Rmax 59.0 pg/mm2, ka 295597.466 M-1s-1, kd 0.112 1/s) 6.42; (PRVABC59, Concentration 10.0 uM, Immobilization level 13000.0 pg/mm2, Rmax 62.0 pg/mm2, ka 409256.138 M-1s-1, kd 0.153 1/s) 6.43.

Compound `O=C(Nc1ccc2c(c1)CNC2)c1cc(Cl)cc(-n2cccc2)c1` showed a pKD (PRVABC59, Concentration 10.0 uM, Immobilization level 10000.0 pg/mm2, Rmax 42.0 pg/mm2, ka 59822.118 M-1s-1, kd 0.636 1/s) of 4.97; a pKD (PRVABC59, Concentration 10.0 uM, Immobilization level 12000.0 pg/mm2, Rmax 78.0 pg/mm2, ka 29884.208 M-1s-1, kd 0.167 1/s) of 5.25; a pKD (PRVABC59, Concentration 10.0 uM, Immobilization level 13000.0 pg/mm2, Rmax 57.0 pg/mm2, ka 51449.064 M-1s-1, kd 0.399 1/s) of 5.11.

With `O=C(Nc1ccc2c(c1)CNC2)c1ccc(F)c2[nH]ncc12`, the pKD was 5.06 (PRVABC59, Concentration 10.0 uM, Immobilization level 10000.0 pg/mm2, Rmax 1.0 pg/mm2, ka 202467.762 M-1s-1, kd 1.761 1/s); 4.96 (PRVABC59, Concentration 10.0 uM, Immobilization level 12000.0 pg/mm2, Rmax 8.0 pg/mm2, ka 155094.955 M-1s-1, kd 1.71 1/s); 5.06 (PRVABC59, Concentration 10.0 uM, Immobilization level 13000.0 pg/mm2, ka 200831.038 M-1s-1, kd 1.747 1/s).

In the case of `O=C1Cc2c(cc(Br)cc2C(=O)Nc2ccc3c(c2)CNC3)N1`, the pKD runs as follows: (PRVABC59, Concentration 10.0 uM, Immobilization level 10000.0 pg/mm2, Rmax 28.0 pg/mm2, ka 911035.824 M-1s-1, kd 0.165 1/s) 6.74; (PRVABC59, Concentration 10.0 uM, Immobilization level 12000.0 pg/mm2, Rmax 50.0 pg/mm2, ka 582104.975 M-1s-1, kd 0.125 1/s) 6.67; (PRVABC59, Concentration 10.0 uM, Immobilization level 13000.0 pg/mm2, Rmax 39.0 pg/mm2, ka 879294.654 M-1s-1, kd 0.141 1/s) 6.79.

For `Cc1ccc(C(=O)Nc2ccc3c(c2)CNC3)c2[nH]ncc12`, the pKD (PRVABC59, Concentration 10.0 uM, Immobilization level 10000.0 pg/mm2, Rmax 28.0 pg/mm2, ka 287009.784 M-1s-1, kd 5.44 1/s) amounted to 4.72; the pKD (PRVABC59, Concentration 10.0 uM, Immobilization level 12000.0 pg/mm2, Rmax 65.0 pg/mm2, ka 163548.417 M-1s-1, kd 3.844 1/s) came to 4.63; the pKD (PRVABC59, Concentration 10.0 uM, Immobilization level 13000.0 pg/mm2, Rmax 48.0 pg/mm2, ka 218448.051 M-1s-1, kd 4.78 1/s) turned out to be 4.66.

With `Cc1cccc(CNc2ccc(Cl)cc2C(=O)Nc2ccc3c(c2)CNC3)n1`, the pKD is, setting by setting: (PRVABC59, Concentration 10.0 uM, Immobilization level 10000.0 pg/mm2, Rmax 24.0 pg/mm2, ka 19887.988 M-1s-1, kd 1.214 1/s) 4.21; (PRVABC59, Concentration 10.0 uM, Immobilization level 12000.0 pg/mm2, Rmax 8.0 pg/mm2, ka 63837.388 M-1s-1, kd 0.552 1/s) 5.06; (PRVABC59, Concentration 10.0 uM, Immobilization level 13000.0 pg/mm2, Rmax 43.0 pg/mm2, ka 14963.881 M-1s-1, kd 1.059 1/s) 4.15.

Turning to `O=C(Nc1ccc(C2CNC2)cc1)c1cc(Cl)cc2[nH]ncc12`, the pKD came out at 5.12 (PRVABC59, Concentration 10.0 uM, Immobilization level 10000.0 pg/mm2, Rmax 37.0 pg/mm2, ka 291088.891 M-1s-1, kd 2.184 1/s); 5.12 (PRVABC59, Concentration 10.0 uM, Immobilization level 12000.0 pg/mm2, Rmax 69.0 pg/mm2, ka 224213.878 M-1s-1, kd 1.69 1/s); 5.3 (PRVABC59, Concentration 10.0 uM, Immobilization level 13000.0 pg/mm2, Rmax 34.0 pg/mm2, ka 337518.302 M-1s-1, kd 1.709 1/s).

With `N#Cc1ccc(Cl)c(C(=O)Nc2ccc3c(c2)CNC3)c1`, the pKD is 5.02 (PRVABC59, Concentration 10.0 uM, Immobilization level 10000.0 pg/mm2, Rmax 28.0 pg/mm2, ka 455778.547 M-1s-1, kd 4.384 1/s); 5.03 (PRVABC59, Concentration 10.0 uM, Immobilization level 12000.0 pg/mm2, Rmax 32.0 pg/mm2, ka 264828.882 M-1s-1, kd 2.458 1/s); 5.09 (PRVABC59, Concentration 10.0 uM, Immobilization level 13000.0 pg/mm2, Rmax 23.0 pg/mm2, ka 313770.073 M-1s-1, kd 2.521 1/s).

As for `O=C(NCC(F)F)[C@H](Nc1ccc2c(c1)CNC2)c1cc(Cl)cc(C2CC2)c1`, the pKD runs as follows: (PRVABC59, Concentration 10.0 uM, Immobilization level 10000.0 pg/mm2, Rmax 47.0 pg/mm2, ka 474542.901 M-1s-1, kd 0.05 1/s) 6.97; (PRVABC59, Concentration 10.0 uM, Immobilization level 12000.0 pg/mm2, Rmax 82.0 pg/mm2, ka 199001.376 M-1s-1, kd 0.068 1/s) 6.46; (PRVABC59, Concentration 10.0 uM, Immobilization level 13000.0 pg/mm2, Rmax 74.0 pg/mm2, ka 337297.719 M-1s-1, kd 0.055 1/s) 6.78.

Consider `Cn1ncc2c(C(=O)Nc3ccc4c(c3)CNC4)cc(C3CC3)nc21`, for which the pKD is, setting by setting: (PRVABC59, Concentration 10.0 uM, Immobilization level 10000.0 pg/mm2, Rmax 33.0 pg/mm2, ka 244724.506 M-1s-1, kd 7.844 1/s) 4.49; (PRVABC59, Concentration 10.0 uM, Immobilization level 12000.0 pg/mm2, Rmax 31.0 pg/mm2, ka 442165.646 M-1s-1, kd 5.14 1/s) 4.93; (PRVABC59, Concentration 10.0 uM, Immobilization level 13000.0 pg/mm2, Rmax 33.0 pg/mm2, ka 379334.104 M-1s-1, kd 6.596 1/s) 4.76.

As for `N#Cc1cc(C(=O)Nc2ccc3c(c2)CNC3)cc(C(F)(F)F)c1`, the pKD runs as follows: (PRVABC59, Concentration 1.0 uM, Immobilization level 3900.0 pg/mm2, Rmax 43.0 pg/mm2, ka 266866.495 M-1s-1, kd 1.179 1/s) 5.36; (PRVABC59, Concentration 10.0 uM, Immobilization level 4900.0 pg/mm2, Rmax 32.0 pg/mm2, ka 534169.763 M-1s-1, kd 0.781 1/s) 5.84; (PRVABC59, Concentration 10.0 uM, Immobilization level 5500.0 pg/mm2, Rmax 33.0 pg/mm2, ka 604018.636 M-1s-1, kd 0.866 1/s) 5.84; (PRVABC59, Concentration 10.0 uM, Immobilization level 10000.0 pg/mm2, Rmax 37.0 pg/mm2, ka 362843.113 M-1s-1, kd 0.996 1/s) 5.56; (PRVABC59, Concentration 10.0 uM, Immobilization level 12000.0 pg/mm2, Rmax 65.0 pg/mm2, ka 232125.016 M-1s-1, kd 0.861 1/s) 5.43; (PRVABC59, Concentration 10.0 uM, Immobilization level 13000.0 pg/mm2, Rmax 45.0 pg/mm2, ka 383567.228 M-1s-1, kd 0.798 1/s) 5.68.

As to `O=C1NCc2c1cccc2C(=O)Nc1ccc2c(c1)CNC2`, the pKD by setting is: (PRVABC59, Concentration 10.0 uM, Immobilization level 3900.0 pg/mm2, Rmax 18.0 pg/mm2, ka 393715.885 M-1s-1, kd 4.071 1/s) 4.99; (PRVABC59, Concentration 10.0 uM, Immobilization level 4900.0 pg/mm2, Rmax 15.0 pg/mm2, ka 235814.335 M-1s-1, kd 2.807 1/s) 4.92; (PRVABC59, Concentration 10.0 uM, Immobilization level 5500.0 pg/mm2, Rmax 18.0 pg/mm2, ka 357121.96 M-1s-1, kd 4.231 1/s) 4.93; (PRVABC59, Concentration 10.0 uM, Immobilization level 12000.0 pg/mm2, ka 172299.161 M-1s-1, kd 1.476 1/s) 5.07; (PRVABC59, Concentration 10.0 uM, Immobilization level 13000.0 pg/mm2, Rmax 19.0 pg/mm2, ka 18937.32 M-1s-1, kd 1.323 1/s) 4.16.

In the case of `NCc1ccc(NC(=O)c2cc(Cl)cc3[nH]ncc23)cc1F`, the pKD was determined as 4.94 (PRVABC59, Concentration 10.0 uM, Immobilization level 3900.0 pg/mm2, Rmax 23.0 pg/mm2, ka 241912.451 M-1s-1, kd 2.753 1/s); 5.14 (PRVABC59, Concentration 10.0 uM, Immobilization level 4900.0 pg/mm2, Rmax 19.0 pg/mm2, ka 418363.843 M-1s-1, kd 3.02 1/s); 5 (PRVABC59, Concentration 10.0 uM, Immobilization level 5500.0 pg/mm2, Rmax 22.0 pg/mm2, ka 268076.557 M-1s-1, kd 2.711 1/s); 4.95 (PRVABC59, Concentration 10.0 uM, Immobilization level 12000.0 pg/mm2, Rmax 15.0 pg/mm2, ka 138303.314 M-1s-1, kd 1.565 1/s); 4.16 (PRVABC59, Concentration 10.0 uM, Immobilization level 13000.0 pg/mm2, Rmax 64.0 pg/mm2, ka 32485.569 M-1s-1, kd 2.272 1/s).
